{
  "source": "PubChem BioAssay (NCI)",
  "note": "This is part of a sample that, as a whole, favours compounds with a hit. Of some 83,000 tested, about 20% had one in any assay.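 Plates (96-well) were seeded with cells, treated with compound at one concentration, and incubated for 48 hours before percent growth was determined.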 Active and inactive are the calls of the source.",
  "data": [
    {"test_system": "OVCAR-4 ovarian", "experiment": "NCI-60 one-dose screen, 48 h (100 = growth as untreated, 0 = no growth, -100 = all killed)", "settings": "10 µM unless noted", "procedure": "Growth inhibition of the OVCAR-4 human tumor cell line is measured as a screen for anti-cancer activity. Cells are grown in 96 well plates and exposed to the test compound for 48 hours. Compounds are tested at a single concentration, which is 10^-5 M for most compounds. The reported endpoint is percent growth (GI% or GIPRCNT), where numbers from 0 - 100% represent growth inhibition, and numbers from -100% - 0 represent cell death. For example, a value of 40 represents 60% growth inhibition. A value of 0 means no net growth occurred over the course of the experiment. A value of -40 indicates 40% of cells at the beginning of the experiment died by the end of the experiment. A value of -100 means all cells are dead at the end of the experiment.\nNCI-60 Human Tumor Cell Lines Screen was performed using the standard one-dose NCI protocol, which is described in more detail at https://dtp.cancer.gov/discovery_development/nci-60/default.htm.\nCompounds with GIPRCNT values below 10 were considered active. Activity score was based on GIPRCNT using the following formula: […]\nScore is 0 for GIPRCNT values of 100 or above, 50 for GIPRCNT values of 0, and 100 for GIPRCNT values of -100.", "values": [
      {"compound": "O=C1OC2(c3ccccc31)c1ccccc1-c1ccccc12", "growth": "82.9% (inactive)"},
      {"compound": "COc1ccc2c(c1)sc1nc(-c3ccc(N(C)C)cc3)cn12", "growth": "97.8% (inactive)"},
      {"compound": "Nc1ccccc1-c1ccn[nH]1", "growth": "94.7% (inactive)"},
      {"compound": "Cc1ccccc1NC(=O)NC(CC(N)=O)c1ccc2c(c1)nc(-c1cccc(Oc3ccc(C(C)(C)C)cc3)c1)n2CCCN1CCCCC1C", "note": "(stereo not given)", "growth": "66.5% (inactive)"},
      {"compound": "O=Cc1ncc(-c2ccc(C(F)(F)F)cc2)c(NC2CCCCCC2)n1", "growth": "-73.8% [100 µM] (active)"},
      {"compound": "COc1ccc2[nH]c(=O)c(CNc3ccc(Nc4nccc(-c5ccc(Cl)cc5)n4)cc3)cc2c1", "growth": "99.9% (inactive)"},
      {"compound": "Cc1ccc(/C=C/C(=O)c2ccc(F)cc2)s1", "growth": "81.2% (inactive)"},
      {"compound": "COc1ccc2cc(C3=CC(=O)CCC3)ccc2c1", "growth": "104% (inactive)"},
      {"compound": "O=C1C=CC(=O)N1c1ccccn1", "growth": "100% (inactive)"},
      {"compound": "Cc1cc(Cl)ccc1Nc1nc(C(F)(F)F)ccc1C(=O)N/N=C/c1ccc(Cl)cc1", "growth": "0.502% (active)"},
      {"compound": "O=C(Nc1nc2c(C(F)(F)F)cccc2s1)c1cc(Cl)ccc1O", "growth": "21.8% (inactive)"},
      {"compound": "N#CC(C#N)C(C#N)C#N", "growth": "98.6% (inactive)"},
      {"compound": "C[C@H](C(=O)N[C@@H](Cc1ccc(-c2ccccc2)cc1)C(=O)NC1CC(C)(C)NC(C)(C)C1)c1ccc(-c2ccccc2)c(F)c1", "growth": "-27.4% (active)"},
      {"compound": "Cc1cc(=O)oc2cc(OCCn3c(C)nn(-c4ccc(Cl)cc4)c3=O)ccc12", "growth": "67.1% (inactive)"},
      {"compound": "C1CCC(C(CC2CCCCN2)C2CCCCC2)CC1", "note": "(stereo not given)", "growth": "28.8% (inactive)"},
      {"compound": "COC(=O)[C@H](Cc1cn(C)cn1)NC(=O)[C@H](C)NC(=O)Nc1cc(C(F)(F)F)cc(C(F)(F)F)c1", "growth": "-58.3% [100 µM] (active)"},
      {"compound": "CCOC(=O)c1cc2oc(/C=C/c3cc(=O)c4cc(Cl)ccc4o3)cc2[nH]1", "growth": "89.6% (inactive)"},
      {"compound": "CCCCN=C(N)c1ccc(OCCSCCOc2ccc(C(N)=NCCCC)cc2)cc1", "growth": "50.8% (inactive)"},
      {"compound": "COc1ccccc1NC(=O)c1sc2nc3c(cc2c1N)C(=O)CCC3", "growth": "91.4% (inactive)"},
      {"compound": "CC(=O)N1N=C(c2ccc(C(F)(F)F)cc2)CC1c1ccc2c(c1)OCO2", "note": "(stereo not given)", "growth": "77.8% (inactive)"},
      {"compound": "COc1cc(C2=NN(C=O)C(c3cccc(Nc4ccnc5cc(Cl)ccc45)c3)C2)cc(OC)c1OC", "note": "(stereo not given)", "growth": "69.3% (inactive)"},
      {"compound": "COc1ccc(-c2cc(-c3nnc(SCC(=O)Nc4ccc(C(C)=O)cc4)n3-c3ccccc3)c3ccccc3n2)cc1OC", "growth": "106% (inactive)"},
      {"compound": "Cc1ccc(S(=O)(=O)N2CCN(C(=O)CSc3nc4ccc(C)cc4[nH]3)CC2)cc1", "growth": "107% (inactive)"},
      {"compound": "O=C(CC(C(=O)c1ccccc1)N1CCN(Cc2ccccc2)CC1)c1ccccc1", "note": "(stereo not given)", "growth": "86.5% (inactive)"},
      {"compound": "CC(C)=CCCC(C)c1ccc(C)c2c1OCN(CC1CCNCC1)C2", "note": "(stereo not given)", "growth": "91.7% (inactive)"},
      {"compound": "O=C(COc1cccc(/C=C2\\Cc3ccccc3C2=O)c1)c1ccc(Cl)cc1", "growth": "90.1% (inactive)"},
      {"compound": "COc1ccc2c3c(ccc2c1)C(=O)/C(=C\\O)CC3", "growth": "100% (inactive)"},
      {"compound": "CNCCCn1c2c(c3ccc(F)cc3c1=O)C(=O)c1cc(OC)cnc1-2", "growth": "-5.91% (active)"},
      {"compound": "COc1ccc(C2=NN(C(C)=O)C(c3cccc(Nc4ccnc5cc(Cl)ccc45)c3)C2)cc1", "note": "(stereo not given)", "growth": "42% (inactive)"},
      {"compound": "O=C1NC(=O)/C(=C\\c2ccco2)S1", "growth": "121% (inactive)"},
      {"compound": "Cc1sc2nc(N3CCCCC3)[nH]c(=O)c2c1C", "growth": "100% (inactive)"},
      {"compound": "O=C(CNC(=O)c1cccc2ccccc12)Nc1ccccc1Oc1ccc(O)cc1", "growth": "70.4% [5 µM] (inactive)"},
      {"compound": "Cc1cc2c(cc1C)[n+](Cc1ccc3ccccc3n1)cn2Cc1ccc2ccccc2n1", "growth": "8.38% (active)"},
      {"compound": "NC(=O)NC1(C(=O)O)CCCC1", "growth": "118% (inactive)"},
      {"compound": "Cc1n(Cc2ccc3ccccc3c2)cc[n+]1Cc1ccc2ccccc2c1", "growth": "9.29% (active)"},
      {"compound": "O=C(CSc1nnc(-c2cc(-c3ccccc3)nc3ccccc23)o1)c1ccc(Br)cc1", "growth": "106% (inactive)"},
      {"compound": "O=C1c2cccc3c([N+](=O)[O-])ccc(c23)C(=O)N1CCCCl", "growth": "-97% [100 µM] (active)"},
      {"compound": "O=CN1N=C(c2ccc(Cl)cc2)CC1c1cccc(Nc2ccnc3cc(Cl)ccc23)c1", "note": "(stereo not given)", "growth": "29.2% (inactive)"},
      {"compound": "O=C(C(=O)N1CCOCC1)c1cn(CCCn2cc(C(=O)C(=O)N3CCOCC3)c3ccccc32)c2ccccc12", "growth": "109% (inactive)"},
      {"compound": "CC1CN(CC(O)c2ccc(Br)cc2)CCO1", "note": "(stereo not given)", "growth": "116% (inactive)"}
    ]}
  ]
}
